Assay [1] in a line: antimalarial activity against Dd2 strain (AID 2302;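 active = growth inhibition above 50% at the single 2 µM test dose, taken to imply half-maximal potency below 2 µM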;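 also: 0% = DMSO untreated growth and 100% = chloroquine plus artemisinin killed control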). To be noted: P. falciparum Dd2 in RBCs, LDH growth readout, 72 h; at 2 µM; hits give high values.
Assay [2] in a line: HepG2 cytotoxicity, primary screen, cytotoxicity control for P. falciparum antimalarial project, cell-based, ATP luminescence (AID 2303;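 active = inhibition above 50%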;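 also: 0% = DMSO wells and 100% = digitonin-killed cells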). To be noted: HepG2 viability, 24-48 h, at 10 µM, hits give high values.
The target of assay [3] is L-lactate dehydrogenase (Plasmodium falciparum (isolate CDC / Honduras)) (UniProt Q27743). The assay is described as follows: PfLDH activity inhibition – cell lysate, 3D7 strain, counter-screen for P. falciparum growth inhibition project (AID 2304).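 Also: 0% = vehicle and 100% = reference inhibitor.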 To be noted: P. falciparum 3D7 crude extract, LDH APAD/NBT absorbance; at 2 µM; hits give high values. (The purpose of a counterscreen is to sort out artefacts and off-target activity.)

Assay [4] is described as follows: inhibition of 3D7 malaria parasite growth – strain 3D7 (AID 2306).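 Also: 0% = DMSO wells and 100% = chloroquine plus artemisinin control wells.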 To be noted: P. falciparum 3D7 erythrocytic growth, LDH absorbance, 72 h; at 2 µM; hits give high values.
The target of assay [5] is Calcium-dependent protein kinase 1 (Plasmodium falciparum (isolate 3D7)) (UniProt P62344). Put plainly: PfCDPK1 kinase inhibitors, biochemical, TCAMS library (AID 1159585; cut-off not given, nearly all actives have IC50 up to about 0.98 µM;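 also: inhibitors leave more ATP so luminescence rises with inhibition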). To be noted: recombinant PfCDPK1, Kinase-Glo ATP depletion luminescence.
For assay [6], the target named is Plasmodium falciparum protein kinase 6 (PK6, PF3D7_1337100) (UniProt Q8IDW1). Put plainly: PfPK6 kinase inhibitors, biochemical, TCAMS library (AID 1159586). To be noted: recombinant PfPK6, Kinase-Glo ATP depletion luminescence. On the technique in general: Kinase-Glo reads ATP consumption through a luciferase reaction.
The target of assay [7] is Protein kinase 7 (PK7), Plasmodium falciparum 3D7 (PF3D7_0213400) (UniProt Q7YTF7). The assay is described as follows: inhibition of Plasmodium PK7 catalytic activity – biochemical, TCAMS antimalarial set, Kinase-Glo luminescence (AID 1159587). To be noted: recombinant PfPK7, Kinase-Glo ATP depletion luminescence.
For assay [8], the target named is Calcium-dependent protein kinase 4 (Plasmodium falciparum (isolate 3D7)) (UniProt Q8IBS5). The assay is described as follows: PfCDPK4 kinase inhibitors, biochemical, TCAMS library (AID 1159588; cut-off not given, nearly all actives have IC50 up to about 0.91 µM). To be noted: recombinant PfCDPK4, Kinase-Glo ATP depletion luminescence.

The record followed here is PubChem BioAssay.

Values without a mark were called inactive. For some of these results: Results with a measured potency or affinity are listed apart. Calls of active or inactive are those of the source. Unless noted, no rule for the calls is given here.

Usually inhibition stands for the change of the read-out against control, counted positive when it falls.

Calcium-dependent protein kinase 1 (Plasmodium falciparum (isolate 3D7)), sequence (P62344 whole entry, looked up): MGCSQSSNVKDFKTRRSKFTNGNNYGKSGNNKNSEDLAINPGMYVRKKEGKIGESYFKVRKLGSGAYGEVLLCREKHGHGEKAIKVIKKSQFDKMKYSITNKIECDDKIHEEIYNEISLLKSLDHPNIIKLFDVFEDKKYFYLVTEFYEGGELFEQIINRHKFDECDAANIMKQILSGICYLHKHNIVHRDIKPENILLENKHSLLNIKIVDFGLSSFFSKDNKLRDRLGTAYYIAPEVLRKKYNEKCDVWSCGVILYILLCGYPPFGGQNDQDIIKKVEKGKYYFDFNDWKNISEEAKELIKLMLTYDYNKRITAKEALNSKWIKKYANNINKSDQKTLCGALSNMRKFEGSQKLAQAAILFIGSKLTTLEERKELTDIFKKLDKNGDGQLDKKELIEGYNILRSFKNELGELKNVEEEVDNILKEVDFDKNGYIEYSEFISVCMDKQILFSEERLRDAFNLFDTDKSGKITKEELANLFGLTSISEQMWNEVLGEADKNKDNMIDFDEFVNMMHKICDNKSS
Calcium-dependent protein kinase 4 (Plasmodium falciparum (isolate 3D7)), sequence (Q8IBS5 whole entry, looked up): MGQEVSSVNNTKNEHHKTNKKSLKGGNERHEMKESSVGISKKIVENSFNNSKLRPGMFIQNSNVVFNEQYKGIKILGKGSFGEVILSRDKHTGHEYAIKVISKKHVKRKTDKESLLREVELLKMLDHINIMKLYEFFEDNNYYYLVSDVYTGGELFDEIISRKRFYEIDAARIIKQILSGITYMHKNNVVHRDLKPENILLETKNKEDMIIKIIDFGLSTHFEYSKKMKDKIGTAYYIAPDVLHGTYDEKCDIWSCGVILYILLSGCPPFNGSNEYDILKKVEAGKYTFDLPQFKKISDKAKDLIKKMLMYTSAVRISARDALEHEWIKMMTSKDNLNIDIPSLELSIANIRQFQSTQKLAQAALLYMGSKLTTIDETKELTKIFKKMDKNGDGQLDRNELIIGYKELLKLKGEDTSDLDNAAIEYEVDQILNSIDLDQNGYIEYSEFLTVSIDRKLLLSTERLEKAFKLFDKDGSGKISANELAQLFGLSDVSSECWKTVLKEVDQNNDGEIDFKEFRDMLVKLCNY
Plasmodium falciparum protein kinase 6 (PK6, PF3D7_1337100), sequence (Q8IDW1 1-305): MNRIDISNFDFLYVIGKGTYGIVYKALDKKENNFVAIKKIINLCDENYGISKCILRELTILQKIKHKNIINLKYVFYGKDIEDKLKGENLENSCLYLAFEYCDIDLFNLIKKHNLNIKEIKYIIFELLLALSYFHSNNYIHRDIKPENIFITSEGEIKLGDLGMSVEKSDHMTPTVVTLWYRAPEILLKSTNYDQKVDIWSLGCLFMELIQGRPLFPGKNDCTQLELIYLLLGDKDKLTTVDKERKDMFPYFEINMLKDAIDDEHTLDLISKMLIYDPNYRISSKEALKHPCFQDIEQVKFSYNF
Protein kinase 7 (PK7), Plasmodium falciparum 3D7 (PF3D7_0213400), sequence (Q7YTF7 1-343): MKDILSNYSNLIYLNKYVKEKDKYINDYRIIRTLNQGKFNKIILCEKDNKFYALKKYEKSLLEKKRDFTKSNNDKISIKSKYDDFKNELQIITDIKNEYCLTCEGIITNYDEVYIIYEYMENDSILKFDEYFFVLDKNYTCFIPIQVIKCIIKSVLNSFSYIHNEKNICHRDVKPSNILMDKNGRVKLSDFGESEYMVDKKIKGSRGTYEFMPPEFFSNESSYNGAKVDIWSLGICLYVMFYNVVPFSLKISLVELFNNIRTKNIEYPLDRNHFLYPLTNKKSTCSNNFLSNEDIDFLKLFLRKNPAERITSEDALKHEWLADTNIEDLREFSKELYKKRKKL
L-lactate dehydrogenase (Plasmodium falciparum (isolate CDC / Honduras)), sequence (Q27743 whole entry, looked up): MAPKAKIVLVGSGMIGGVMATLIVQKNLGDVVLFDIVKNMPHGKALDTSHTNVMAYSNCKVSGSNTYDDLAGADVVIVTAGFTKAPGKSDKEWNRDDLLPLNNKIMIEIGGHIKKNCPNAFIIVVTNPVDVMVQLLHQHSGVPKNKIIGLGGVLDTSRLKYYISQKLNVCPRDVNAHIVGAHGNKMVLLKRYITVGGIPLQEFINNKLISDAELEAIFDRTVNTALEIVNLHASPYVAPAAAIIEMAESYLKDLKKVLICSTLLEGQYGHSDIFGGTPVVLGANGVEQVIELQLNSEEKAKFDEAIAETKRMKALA

In the case of `O=C(Nc1cccc(-c2ccc(CN3CCCC3)cc2)c1)c1ccc(Cl)cc1`, the growth inhibition in assay [1] is 47%; in assay [4], 100% (active). For the same molecule, the inhibition in assay [2] is 29%; in assay [3] it was -1%. The result in assay [5], in assay [6], in assay [7] and in assay [8] was inactive.
As to `Cc1cc(NN=Cc2ccccc2Cl)c2cc(C(F)(F)F)ccc2n1`, the growth inhibition was 75% (active) in assay [1] and 100% (active) in assay [4]. In addition, the inhibition in assay [2] and in assay [3] was -4% in each case. In addition, the outcome in assay [5], in assay [6], in assay [7] and in assay [8] was inactive.
`CCNc1cc(C)nc(Nc2ccc(NC(=O)c3cccs3)cc2)n1`: the growth inhibition in assay [1] was 50% (active); in assay [4], 101% (active). Further, the inhibition is 21% in assay [2] and 0% in assay [3]. The result in assay [5], in assay [6], in assay [7] and in assay [8] was inactive.
As to `O=C(Nc1ccc(C(=O)N2CCN(CCN3CCN(c4cccc(C(F)(F)F)c4)CC3)CC2)cc1)c1cc(Cl)cc(Cl)c1`, the growth inhibition in assay [1] is 19%; in assay [4], 100% (active). Besides, the inhibition in assay [2] is 23%; in assay [3], 3%. The result in assay [5], in assay [6], in assay [7] and in assay [8] was inactive.
As for `COc1cc(Nc2nccc(Nc3ccc4c(C)[nH]nc4c3)n2)cc2ccccc12`, the results for the growth inhibition in assay [1] and in assay [4] were 82% (active) and 102% (active), respectively. Further, the inhibition in assay [2] was 13%; in assay [3] it was 5%. The outcome in assay [5], in assay [6], in assay [7] and in assay [8] was inactive.
In the case of `O=C(/C=C/c1ccc(Cl)c(Cl)c1)NCCCCCN1CCC(NC(=O)Nc2cc(Cl)nc(Cl)c2)CC1`, the growth inhibition in assay [1] is 2%; in assay [4], 102% (active). The inhibition in assay [2] is 4%; in assay [3], -8%. For the same molecule, the outcome in assay [5], in assay [6], in assay [7] and in assay [8] was inactive.
With `COc1ccc2ncc(F)c([C@H](O)CN3CCC(NCc4ccc5c(c4)OCCO5)CC3)c2c1`, the growth inhibition in assay [1] was 99% (active); in assay [4] it was 102% (active). Also, the inhibition in assay [2] is 1%; in assay [3] it was -5%. Further, the outcome in assay [5], in assay [6], in assay [7] and in assay [8] was inactive.
On to `COc1ccc(NC(=O)C=Cc2ccc(Oc3ccccc3Cl)c([N+](=O)[O-])c2)cc1OCCN(C(C)C)C(C)C`, for which the values for the growth inhibition in assay [1] and in assay [4] were 97% (active) and 99% (active), respectively. The figures for the inhibition in assay [2] and in assay [3] were 31% and 2%, respectively. Moreover, the result in assay [5], in assay [6], in assay [7] and in assay [8] was inactive.
On to `COc1ccc2ncc(Cl)c(CCN3CCC(NCc4ccc5c(n4)NC(=O)CS5)CC3)c2c1`, for which the growth inhibition in assay [1] was 34%; in assay [4], 100% (active). Further, the inhibition is 26% in assay [2] and -2% in assay [3]. In addition, the outcome in assay [5], in assay [6], in assay [7] and in assay [8] was inactive.
In the case of `COc1ccc([N+](=O)[O-])cc1N(Cc1ccccc1-c1ccccc1)S(=O)(=O)c1ccc(C(F)(F)F)cc1`, the values for the growth inhibition in assay [1] and in assay [4] were 66% (active) and 96% (active), respectively. Besides, the inhibition is 3% in assay [2] and -2% in assay [3]. Also, the result in assay [5], in assay [6], in assay [7] and in assay [8] was inactive.
For `CN(C)CCN(Cc1ccccc1-c1ccc(CNCCc2ccccc2)cc1)C(=O)c1ccccc1`, the growth inhibition in assay [1] was 97% (active); in assay [4] it was 95% (active). For the same molecule, the inhibition in assay [2] was 81% (active); in assay [3], -3%. Moreover, the result in assay [5], in assay [6], in assay [7] and in assay [8] was inactive.
`CC(=NNC(=S)Nc1ccccc1Cl)c1ccccn1`: the growth inhibition in assay [1] is 99% (active); in assay [4] it was 100% (active). Also, the inhibition was 69% (active) in assay [2] and 6% in assay [3]. For the same molecule, the outcome in assay [5], in assay [6], in assay [7] and in assay [8] was inactive.
In the case of `c1ccc(COc2ccc(COc3ccc(Cn4ccnc4)cc3)cc2)cc1`, the growth inhibition in assay [1] was 45%; in assay [4], 86% (active). The inhibition in assay [2] is 9%; in assay [3], 0%. Also, the result in assay [5], in assay [6], in assay [7] and in assay [8] was inactive.
Consider `Cn1nc(-c2ccc(CN[C@@H]3CCc4ccc(O)cc43)cc2)c2cnc(NC3CCCC3)nc21`, for which the growth inhibition in assay [1] is 8%; in assay [4], 97% (active). Moreover, the values for the inhibition in assay [2] and in assay [3] were 12% and 0%, respectively. Further, the result in assay [5], in assay [6], in assay [7] and in assay [8] was inactive.
With `OCCCCCCNc1ccnc2[nH]c3ccc(I)cc3c12`, the growth inhibition in assay [1] was 61% (active); in assay [4] it was 100% (active). Also, the inhibition in assay [2] was 27%; in assay [3], -4%. Also, the result in assay [5], in assay [6], in assay [7] and in assay [8] was inactive.
On to `NC1=NC(c2ccccc2)(c2ccccn2)C(=O)N1CCCc1ccccc1` (stereo not given), for which the growth inhibition in assay [1] is 64% (active); in assay [4], 85% (active). For the same molecule, the inhibition was -1% in assay [2] and -2% in assay [3]. Further, the result in assay [5], in assay [6], in assay [7] and in assay [8] was inactive.
Regarding `O=C(Nc1cccnc1)c1ccc(-c2cc3ccncc3cc2OC2CCNCC2)s1`, the growth inhibition is 12% in assay [1] and 97% (active) in assay [4]. The inhibition was -5% in assay [2] and 1% in assay [3]. Also, the outcome in assay [5], in assay [6], in assay [7] and in assay [8] was inactive.
`CC(=O)Nc1ccc(CNC2Cc3ccc(-c4ccc(Cl)c(Cl)c4)cc3C2)cc1` (stereo not given): the growth inhibition was 7% in assay [1] and 89% (active) in assay [4]. For the same molecule, the inhibition in assay [2] was 49%; in assay [3] it was -3%. The outcome in assay [5], in assay [6], in assay [7] and in assay [8] was inactive.
On to `Cc1cc(OCCCN2CCCCC2C)ccc1NC(=O)COc1ccc(Cl)cc1C(=O)c1cc(Cl)cc(C#N)c1` (stereo not given), for which the growth inhibition in assay [1] was 14%; in assay [4] it was 91% (active). Moreover, the inhibition in assay [2] is 23%; in assay [3], -2%. The result in assay [5], in assay [6], in assay [7] and in assay [8] was inactive.
With `COc1cc(CNc2ccc(N3CCCC3)cc2)cc(Cl)c1OC`, the growth inhibition in assay [1] is 94% (active); in assay [4], 100% (active). In addition, the inhibition was 41% in assay [2] and 1% in assay [3]. In addition, the outcome in assay [5], in assay [6], in assay [7] and in assay [8] was inactive.
